In PubChem BioAssay AID1159580 (chemical genetic matrix, 2015):
The whole screen tested about 5,500 compounds, of which about 2,000 (36%) were called active. Roughly 18% stayed inconclusive and do not appear here. Rule as the data show it: active = normalized growth mostly below about 0.91 (no sharp cut-off); inconclusive = no clear call, values can overlap the other calls; inactive = mostly above about 0.92. The list shows a part of the results.

Test: chemical genetic growth profiling, strain panel (AID 1159580);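 also: tested at 20 µM; growth read once vehicle control cultures reached saturation at 30 °C; 1 = growth at the plate median or of vehicle wells; lower values mean less growth of the strain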
Details: growth OD

Measured: normalized growth

O=C(O)CCC(=O)OC[C@@H](NC(=O)C(Cl)Cl)[C@H](O)c1ccc([N+](=O)[O-])cc1
inactive: S. cerevisiae deletion strains, locus YJR043C, strain POL32, stronger effect = lower value 0.977 | S. cerevisiae deletion strains, locus YJR066W, strain TOR1, stronger effect = lower value 0.981 | S. cerevisiae deletion strains, locus YKL009W, strain mrt4, stronger effect = lower value 1 | S. cerevisiae deletion strains, locus YKL068W, stronger effect = lower value 0.962 | S. cerevisiae deletion strains, locus YKL085W, strain MDH1 (second series), stronger effect = lower value 0.99 | S. cerevisiae deletion strains, locus YKL085W, strain MDH1, stronger effect = lower value 0.99 | S. cerevisiae deletion strains, locus YKL160W, strain elf1, stronger effect = lower value 0.98 | S. cerevisiae deletion strains, locus YKL190W, strain CNB1, stronger effect = lower value 0.993 | S. cerevisiae deletion strains, locus YKR001C, strain vps1, stronger effect = lower value 0.967 | S. cerevisiae deletion strains, locus YKR026C, strain gcn3, stronger effect = lower value 0.984 | S. cerevisiae deletion strains, locus YKR091W, strain srl3, stronger effect = lower value 0.971 | S. cerevisiae deletion strains, locus YLL001W, strain dnm1, stronger effect = lower value 0.937 | S. cerevisiae deletion strains, locus YLL026W, stronger effect = lower value 0.974 | S. cerevisiae deletion strains, locus YLL041C, strain sdh2, stronger effect = lower value 0.993 | S. cerevisiae deletion strains, locus YLR027C, strain aat2, stronger effect = lower value 0.99 | S. cerevisiae deletion strains, locus YLR039C, strain RIC1, stronger effect = lower value 0.964 | S. cerevisiae deletion strains, locus YLR058C, strain SHM2, stronger effect = lower value 0.976 | S. cerevisiae deletion strains, locus YLR102C, strain apc9, stronger effect = lower value 0.977 | S. cerevisiae deletion strains, locus YLR113W, strain HOG1, stronger effect = lower value 0.973 | S. cerevisiae deletion strains, locus YLR221C, strain rsa3, stronger effect = lower value 0.918 | S. cerevisiae deletion strains, locus YLR258W, strain gsy2, stronger effect = lower value 0.984 | S. cerevisiae deletion strains, locus YLR262C, strain YPT6 (second series), stronger effect = lower value 0.966 | S. cerevisiae deletion strains, locus YLR262C, strain YPT6, stronger effect = lower value 0.866 | S. cerevisiae deletion strains, locus YLR268W, strain sec22, stronger effect = lower value 0.974 | S. cerevisiae deletion strains, locus YLR320W, strain mms22, stronger effect = lower value 0.944 | S. cerevisiae deletion strains, locus YLR330W, strain CHS5, stronger effect = lower value 0.985 | S. cerevisiae deletion strains, locus YLR342W, strain FKS1 (second series), stronger effect = lower value 1.01 | S. cerevisiae deletion strains, locus YLR342W, strain FKS1, stronger effect = lower value 0.986 | S. cerevisiae deletion strains, locus YLR357W, strain rsc2, stronger effect = lower value 1 | S. cerevisiae deletion strains, locus YLR370C, strain arc18, stronger effect = lower value 0.944 | S. cerevisiae deletion strains, locus YLR371W, strain rom2, stronger effect = lower value 0.979 | S. cerevisiae deletion strains, locus YLR384C, strain iki3, stronger effect = lower value 0.987 | S. cerevisiae deletion strains, locus YLR418C, strain cdc73, stronger effect = lower value 0.974 | S. cerevisiae deletion strains, locus YML016C, strain PPZ1, stronger effect = lower value 0.979 | S. cerevisiae deletion strains, locus YML032C, strain rad52, stronger effect = lower value 0.968 | S. cerevisiae deletion strains, locus YML120C, strain ndi1, stronger effect = lower value 0.936 | S. cerevisiae deletion strains, locus YML124C, strain tub3, stronger effect = lower value 0.994 | S. cerevisiae deletion strains, locus YMR058W, strain fet3, stronger effect = lower value 0.983 | S. cerevisiae deletion strains, locus YMR078C, strain ctf18, stronger effect = lower value 0.978 | S. cerevisiae deletion strains, locus YMR125W, strain sto1, stronger effect = lower value 0.962 | S. cerevisiae deletion strains, locus YMR129W, stronger effect = lower value 0.988 | S. cerevisiae deletion strains, locus YMR205C, strain PFK2, stronger effect = lower value 1.01 | S. cerevisiae deletion strains, locus YMR223W, strain ubp8, stronger effect = lower value 0.997 | S. cerevisiae deletion strains, locus YMR231W, strain pep5, stronger effect = lower value 0.996 | S. cerevisiae deletion strains, locus YMR263W, strain SAP30, stronger effect = lower value 1.01 | S. cerevisiae deletion strains, locus YMR307W, strain GAS1, stronger effect = lower value 1.05 | S. cerevisiae deletion strains, locus YNL067W, strain RPL9B, stronger effect = lower value 1.03 | S. cerevisiae deletion strains, locus YNL071W, strain lat1, stronger effect = lower value 0.989 | S. cerevisiae deletion strains, locus YNL153C, strain GIM3, stronger effect = lower value 1.02 | S. cerevisiae deletion strains, locus YNL183C, strain NPR1, stronger effect = lower value 0.93 | S. cerevisiae deletion strains, locus YNL209W, strain ssb2, stronger effect = lower value 0.971 | S. cerevisiae deletion strains, locus YNL233W, strain BNI4, stronger effect = lower value 1.02 | S. cerevisiae deletion strains, locus YNL248C, strain rpa49, stronger effect = lower value 1.02 | S. cerevisiae deletion strains, locus YNL271C, strain bni1, stronger effect = lower value 0.97 | S. cerevisiae deletion strains, locus YNL298W, strain CLA4, stronger effect = lower value 0.983 | S. cerevisiae deletion strains, locus YNL307C, strain MCK1, stronger effect = lower value 0.99 | S. cerevisiae deletion strains, locus YNL322C, strain KRE1 (second series), stronger effect = lower value 0.962 | S. cerevisiae deletion strains, locus YNR049C, strain mso1, stronger effect = lower value 0.972 | S. cerevisiae deletion strains, locus YNR052C, strain pop2, stronger effect = lower value 0.989 | S. cerevisiae deletion strains, locus YOL006C, strain TOP1, stronger effect = lower value 1.15 | S. cerevisiae deletion strains, locus YOL012C, strain htz1 0.661 | S. cerevisiae deletion strains, locus YOL147C, strain pex11, stronger effect = lower value 0.988 | S. cerevisiae deletion strains, locus YOR001W, strain rrp6, stronger effect = lower value 1.04 | S. cerevisiae deletion strains, locus YOR061W, strain CKA2, stronger effect = lower value 0.967 | S. cerevisiae deletion strains, locus YOR069W, strain VPS5, stronger effect = lower value 0.967 | S. cerevisiae deletion strains, locus YOR070C, strain gyp1, stronger effect = lower value 0.999 | S. cerevisiae deletion strains, locus YOR080W, strain dia2, stronger effect = lower value 0.98 | S. cerevisiae deletion strains, locus YOR083W, strain WHI5, stronger effect = lower value 0.978 | S. cerevisiae deletion strains, locus YOR106W, strain vam3, stronger effect = lower value 0.998 | S. cerevisiae deletion strains, locus YOR136W, strain idh2, stronger effect = lower value 0.984 | S. cerevisiae deletion strains, locus YOR144C, strain elg1, stronger effect = lower value 0.988 | S. cerevisiae deletion strains, locus YOR184W, strain ser1, stronger effect = lower value 0.987 | S. cerevisiae deletion strains, locus YOR231W, strain MKK1, stronger effect = lower value 0.971 | S. cerevisiae deletion strains, locus YOR265W, strain rbl2, stronger effect = lower value 0.976 | S. cerevisiae deletion strains, locus YOR270C, strain vph1, stronger effect = lower value 0.987 | S. cerevisiae deletion strains, locus YOR290C, strain snf2, stronger effect = lower value 0.928 | S. cerevisiae deletion strains, locus YOR316C, strain cot1, stronger effect = lower value 0.97 | S. cerevisiae deletion strains, locus YPL051W, strain arl3, stronger effect = lower value 0.998 | S. cerevisiae deletion strains, locus YPL078C, strain atp4, stronger effect = lower value 0.988 | S. cerevisiae deletion strains, locus YPL106C, strain sse1, stronger effect = lower value 0.944 | S. cerevisiae deletion strains, locus YPL240C, strain hsp82, stronger effect = lower value 0.995 | S. cerevisiae deletion strains, locus YPL256C, strain CLN2, stronger effect = lower value 0.981 | S. cerevisiae deletion strains, locus YPR119W, strain clb2, stronger effect = lower value 0.982 | S. cerevisiae deletion strains, locus YPR141C, strain kar3, stronger effect = lower value 0.975 | S. cerevisiae deletion strains, locus YPR163C, strain tif3, stronger effect = lower value 0.983 | S. cerevisiae deletion strains, locus YPR167C, strain met16, stronger effect = lower value 0.991 | S. cerevisiae deletion strains, strain wtn01, stronger effect = lower value 1 | S. cerevisiae strains, strain wild type, stronger effect = lower value 0.984
